The record followed here is PubChem BioAssay AID504339 (National Center for Advancing Translational Sciences (NCATS), 2011).

Structures are written as SMILES. About 17,000 (4.4%) of roughly 390,000 compounds were called active. Inconclusive results (about 8%) are left out. The call rests on the fitted dose curve; in most records, active means well fitted inhibition curve with a large enough effect; inconclusive means small, poorly fitted or top-dose-only effect; inactive means no such curve, though single readings can be large or run the other way. The list comes from a sample in which actives are over-represented; it also holds similar structures and randomly drawn compounds. Entries that show only a call come without a potency.
Potency means the concentration at half of the fitted maximal effect.

The assay deals with Lysine-specific demethylase 4A (Homo sapiens) (UniProt O75164). Put plainly: qHTS Assay for Inhibitors of JMJD2A-Tudor Domain. Further: nearly all actives have a fitted effect of over 50% in size. The settings on record: AlphaScreen JMJD2A-Tudor / H3K4me3 peptide binding; series mostly up to 114 µM.
Sequence of Lysine-specific demethylase 4A (Homo sapiens) (O75164 whole entry, looked up, the tested form may be a part): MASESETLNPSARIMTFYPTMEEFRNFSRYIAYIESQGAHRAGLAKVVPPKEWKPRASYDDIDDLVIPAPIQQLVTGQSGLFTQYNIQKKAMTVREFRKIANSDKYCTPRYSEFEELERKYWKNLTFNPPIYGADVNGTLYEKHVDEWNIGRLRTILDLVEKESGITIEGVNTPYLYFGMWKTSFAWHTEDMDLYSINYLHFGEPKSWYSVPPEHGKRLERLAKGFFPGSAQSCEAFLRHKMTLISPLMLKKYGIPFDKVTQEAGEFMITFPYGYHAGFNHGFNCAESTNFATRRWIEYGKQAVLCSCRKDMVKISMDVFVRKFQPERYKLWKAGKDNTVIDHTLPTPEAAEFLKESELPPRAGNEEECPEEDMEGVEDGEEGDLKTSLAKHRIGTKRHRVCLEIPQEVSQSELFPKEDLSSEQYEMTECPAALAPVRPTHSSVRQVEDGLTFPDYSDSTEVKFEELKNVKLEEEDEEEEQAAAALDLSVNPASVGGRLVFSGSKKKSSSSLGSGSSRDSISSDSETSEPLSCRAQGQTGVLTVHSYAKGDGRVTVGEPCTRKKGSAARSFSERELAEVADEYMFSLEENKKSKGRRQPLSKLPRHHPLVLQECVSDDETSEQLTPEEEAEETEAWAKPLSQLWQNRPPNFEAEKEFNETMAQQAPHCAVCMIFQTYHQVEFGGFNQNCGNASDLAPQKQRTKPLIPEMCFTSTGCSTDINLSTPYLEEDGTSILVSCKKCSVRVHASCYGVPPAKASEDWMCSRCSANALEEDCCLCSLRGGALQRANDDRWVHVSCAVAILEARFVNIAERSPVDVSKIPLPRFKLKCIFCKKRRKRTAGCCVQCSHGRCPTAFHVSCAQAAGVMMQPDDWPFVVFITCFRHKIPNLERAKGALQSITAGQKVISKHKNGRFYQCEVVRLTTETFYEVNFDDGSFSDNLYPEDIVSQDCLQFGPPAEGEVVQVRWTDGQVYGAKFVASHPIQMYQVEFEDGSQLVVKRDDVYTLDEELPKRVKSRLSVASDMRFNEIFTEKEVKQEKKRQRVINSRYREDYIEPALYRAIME
For the compound `CCc1cc(-c2n[nH]c(=S)n2CC(C)C)cs1`, the Potency is 28.2 µM (active).
The same measure, in the same setting: the entry for `COc1cc2c(cc1OC)C(COc1ccc(F)cc1)N(C(=O)c1ccccc1F)CC2` (centres undefined) is “inactive”; for `COc1ccc2c(CNCCc3ccccc3C)c(C(=O)O)n(Cc3ccccc3C)c2c1` it is “inactive”.
Still for that read-out and setting: the entry for `CN(C(=O)CN(CCO)CC(=O)N(C)C(C)(C)Cc1ccccc1)C(C)(C)Cc1ccccc1` is “inactive”.
On to `COc1cccc(CNC(=O)C(NS(=O)(=O)c2ccc3nc(C)sc3c2)C(C)C)c1` (centres undefined), for which the Potency result was “inactive”.
On the same count and under the same terms, the entry for `Cc1cc(/C=C2/SC(=O)N(CC(=O)OC(C)C)C2=O)c(C)n1C` is “inactive”; for `COc1ccccc1CNS(=O)(=O)c1cc(Br)cc2c1N(C(C)=O)C(C)C2` (centres undefined) it is “inactive”; for `Cc1oc2c(C)c3oc(=O)c(CC(=O)N[C@@H](CC(C)C)C(=O)N[C@@H](Cc4ccccc4)C(=O)O)c(C)c3cc2c1C` it is 56.2 µM (active).
The same measure, in the same setting: the entry for `COC(=O)c1ccc(-c2nc3cc(NC(C)=O)ccc3o2)cc1` is “inactive”; for `O=C(O)/C(=C/c1cccnc1)NC(=O)c1ccccc1` it is “inactive”.
On the same count and under the same terms, the entry for `Fc1ccc(C(Nc2ccc(Cl)c(C(F)(F)F)c2)c2nnc(-c3ccccc3)o2)cc1` (centres undefined) is “inactive”.
In the case of `COc1ccc(NC(=O)CN(C)C(=O)c2ccc(NC3CC3)c([N+](=O)[O-])c2)cc1`, the Potency entry was “inactive”.
The same measure, in the same setting: the entry for `Cc1nn(CC(=O)O)c(=O)c2cc3cc(F)ccc3n12` is “inactive”; for `COc1ccccc1CNC(=O)NCc1noc2ccc(C)cc12` it is “inactive”.
As to `Oc1ccc(-n2nnnc2SCc2c(F)cccc2Cl)cc1`, the Potency result is “inactive”.
On the same count and under the same terms, the entry for `CCc1ccc(NC(=O)CSc2nc3c([nH]c4ccccc43)c(=O)n2-c2cccc(OC)c2)cc1` is “inactive”; for `CCC(C)(C)n1nnnc1C(c1ccc(OC)c(OC)c1)N1CCN(C(=O)c2ccco2)CC1` (centres undefined) it is 79.4 µM (active).
The same measure, in the same setting: the entry for `CC1=C(C(=O)Nc2ccccc2)C(c2ccc(C)cc2)n2nc(SCc3ccccc3C)nc2N1` (centres undefined) is “inactive”; for `CCOc1ccccc1NC(=O)CSc1ncc(S(=O)(=O)c2ccc(C(C)(C)C)cc2)c(=O)[nH]1` it is “inactive”.
As to `CN(C)CCOC1c2ccccc2-c2ccccc21`, the Potency is 1.41 µM (active).
The same measure, in the same setting: the entry for `CCc1nc2onc(C)c2c(=O)n1CC(=O)O` is “inactive”; for `O=C(C1CCCN(S(=O)(=O)c2ccc([N+](=O)[O-])cc2)C1)N1CCCCC1` (centres undefined) it is “inactive”.
For `C#CCOCCOCCOCCNc1nc(N2CCN(C(=O)[C@H](Cc3ccc(O)cc3)n3cc(C(N)CC(C)C)nn3)CC2)nc(N2CCN(C(=O)[C@H](CCC(=O)O)n3cc(C(N)[C@H](C)CC)nn3)CC2)n1` (some centres undefined), the Potency is 44.7 µM (active).
Same read-out and setting: the entry for `COc1cc(C(=O)N2CCN(C(=O)COc3cccc(C)c3)CC2)cc(OC)c1OC` is “inactive”; for `COc1ccc(-c2ccc(OC)c(C3C4C=CCC(C)C4C(=O)N3Cc3ccccc3)c2)cc1C` (centres undefined) it is “inactive”.
Same read-out and setting: the entry for `CSCCC(NC(=O)c1ccco1)C(=O)Nc1cc(C)ccn1` (centres undefined) is “inactive”; for `O=C(Nc1cccc2cccnc12)C(F)(F)F` it is “inactive”; for `Cc1ccc(CNC(=O)CSc2c3c(nc4cc(Cl)ccc24)CCCC3)cc1` it is “inactive”.
Still for that read-out and setting: the entry for `CCc1nn(CC(=O)N2CCN(c3ccc(Cl)cc3)CC2)c(=O)c2cc3occc3n12` is “inactive”; for `O=C(CCn1c(=S)[nH]c2ccccc2c1=O)NCCCN1CCCC1=O` it is 17.8 µM (active).
On to `CCS(=O)(=O)C1=NSC2=NC(=O)/C(=C\c3ccc(OS(=O)(=O)c4ccccc4)cc3)C(=N)N21`, for which the Potency was 44.7 µM (active).
For the compound `CC1CCC(NC(=O)CNC(=O)c2ccc3ccccc3c2)CC1` (centres undefined), the Potency entry was “inactive”.
Still for that read-out and setting: the entry for `CC(=O)c1ccc(NC(=O)c2nc3nc(C)cc(C(F)F)n3n2)cc1` is “inactive”; for `Cc1ccc(C)c(N2CCN(C(=O)Cn3ncn4cccc4c3=O)CC2)c1` it is “inactive”; for `O=C(CN1C(=O)COc2ccccc21)Nc1ccc(F)cc1` it is 50.1 µM (active).
On the same count and under the same terms, the entry for `O=C(Cn1ncn2nc(-c3cccs3)cc2c1=O)NCc1cccc(Br)c1` is “inactive”.
On the same count and under the same terms, the entry for `O=C(OCc1cc(=O)n2nc(C3CC3)sc2n1)c1ccccc1Cl` is “inactive”; for `CC(=O)Nc1ccc(S(=O)(=O)N2CCN(C3CCCCCCC3)CC2)cc1` it is “inactive”; for `Cc1ccc(-c2nc3cccc(C)n3c2Nc2ccc3c(c2)OCCO3)cc1` it is 11.2 µM (active).
On to `COc1ccc(Cc2nnc(NS(=O)(=O)Cc3ccccc3)s2)cc1`, for which the Potency result is “inactive”.
In the case of `Cc1cccc(NC(=O)C2CCCN2S(=O)(=O)c2cccc3nsnc23)c1C` (centres undefined), the Potency entry is “inactive”.
On to `C/C(=N/NC(=O)CCc1ccccc1)c1ccco1`, for which the Potency entry is “inactive”.
Still for that read-out and setting: the entry for `CCOC(=O)c1c(SCC(=O)Nc2cccc(C)c2C)nc(=O)[nH]c1C` is “inactive”; for `CCCOc1cccc(C(=O)Nc2cccc(NC(=O)c3ccc(C(C)(C)C)cc3)c2)c1` it is “inactive”; for `COc1cc(NS(=O)(=O)c2ccc3ccccc3c2)c2ncccc2c1` it is “inactive”.
Still for that read-out and setting: the entry for `COC(=O)c1cccc(NC(=O)c2cccc(N3C(=O)CCC3=O)c2)c1` is “inactive”.
Same read-out and setting: the entry for `CC(Cc1cccs1)N(Cc1ccc(Cl)cc1)C(=O)c1ccncc1` (centres undefined) is “inactive”; for `CCCCN1C(=O)CCC(C(=O)O)C1c1ccc(OC)cc1` (centres undefined) it is 89.1 µM (active).
Consider `CCOc1ccccc1N(C)C(=O)c1cc2c(s1)-c1ccccc1OC2`, for which the Potency entry was “inactive”.
Take `Cc1cc(C)n2ncc(C(=O)Nc3cccc(C#N)c3)c2n1`: the activity change, negative = inhibition was -24.1% [at 28.6 µM] (inactive).
Turning to `CC(O)CN(Cc1ccc(Cl)cc1)CC(C)O` (centres undefined), the Potency is 8.91 µM (active).
On the same count and under the same terms, the entry for `O=C(c1cc2ccccc2s1)N1CCN(c2ccccn2)CC1` is “inactive”; for `O=S(=O)(c1cccc(C(F)(F)F)c1)N1CCN(c2nc(-c3cccs3)nc3ccccc23)CC1` it is “inactive”; for `Cc1ccc(CNC(=O)CCC(=O)N2Cc3ccccc3Oc3ncccc32)cc1` it is “inactive”.
Same read-out and setting: the entry for `CC(C)(C)C1CCc2c(sc(NC(=O)c3ccccc3F)c2C(=O)N2CCCCC2)C1` (centres undefined) is “inactive”; for `O=C(Nc1ccc(F)cc1F)c1cnn(-c2ccc(F)cc2)c1-n1cccc1` it is “inactive”.
On the same count and under the same terms, the figure for `Cc1cc2c(cc1C)N(C(=O)CN1C(=O)c3ccccc3C1=O)C(C)(C)c1ssc(=S)c1-2` is 39.8 µM (active); for `Cc1noc(/C=C/N(C)C)c1S(=O)(=O)N1CCCC(C(=O)Nc2cccc(F)c2)C1` (centres undefined) it is “inactive”; for `CC(=O)c1ccc(N2CCN(c3nc4c(S(=O)(=O)c5ccccc5)nnn4c4ccc(Cl)cc34)CC2)cc1` it is “inactive”.
In the case of `Cc1ccccc1NC(=O)c1cc(S(=O)(=O)Nc2cccc(C(=O)O)c2)ccc1Cl`, the Potency result is “inactive”.
Same read-out and setting: the entry for `COc1ccc(COCC(O)CN2CCC(C(N)=O)CC2)cc1` (centres undefined) is “inactive”.
Same read-out and setting: the entry for `CCOc1ccc(N(CC)C(=O)C2CCN(S(=O)(=O)c3cccc4nonc34)CC2)cc1` is “inactive”.
For `Cc1cc(NC(=O)CSc2ncc(C(=O)Nc3ccc(Cl)cc3)c(=O)n2C)no1`, the Potency result is “inactive”.
As to `Cc1cccc(C)c1NC(=O)CSc1nnc(-c2ccccc2)n1Cc1ccc2c(c1)OCO2`, the Potency result is “inactive”.
